From PubChem BioAssay
Rab9 prom act – qHTS Assay for Rab9 Promoter Activators; Huh7 Rab9 promoter-luciferase reporter, luminescence, 24 h; Potency, µM (series often up to 9.22 µM), for inactives: at the top dose activation, negative = inhibition, actives largely listed as activators; 2.8% of 320,000 active; further: % of control where 0% means no effect; nearly all actives have a fitted effect of over 60% in size
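Stable Rab9-luc Huh7, 1500 cells/well, 2 h settle; cmpd in DMSO, 24 h, 37 °C/5% CO2; luciferase reagent 10 min RT; luminescence.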
NPC1 promoter act – qHTS Assay for NPC1 Promoter Activators; Huh7 NPC1 promoter luciferase reporter, 24 h; Potency, µM (series often up to 9.22 µM), for inactives: at the top dose activation, actives largely listed as activators; 2.4% of 320,000 active; AID 485313, 2010; further: % of control where 0% means no effect; nearly all actives have a fitted effect of over 60% in size
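Stable NPC1-promoter luciferase Huh7 line; cpd (DMSO) 24 h, 37 °C, 5% CO2; Amplite luciferase reagent 10 min RT; luminescence readout. qHTS format.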
Luc counter – Counterscreen for Luciferase (Kinase-Glo TM) Inhibition | Luciferin 4-monooxygenase (Photuris pensylvanica), Q27757 | Kinase-Glo luciferase, ATP luminescence, 8 min | Potency, µM (highest dose often 38.3 µM), inactives show at the highest dose activity change, negative = inhibition, usual class: inhibitors | 0.28% of 200,000 active; further: on the % scale 0 is the no-effect control and ±100 the full control effect; nearly all actives have a fitted effect of over 60% in size
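Compound is pinned into ATP-containing buffer (10 uM ATP, imidazole pH 7.2, 7 mM MgCl2). Kinase-Glo luciferase reagent is then added. Light output is recorded following an 8-min room-temperature incubation.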
SMN2 splice up – qHTS Assay for Enhancers of SMN2 Splice Variant Expression; HEK293 SMN2-luciferase splicing reporter, luminescence, 30-36 h; Potency, µM (titrated, usually from 46.1 µM), for inactives: at the top dose activity change, positive = activation, actives largely listed as activators; 2.8% of 210,000 active; AID 1458, 2008; further: % of control where 0% means no effect; nearly all actives have a fitted effect of over 55% in size
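qHTS luciferase splicing reporter: luminescence rises when SMN2 exon 7 is included in transfected HEK293 cells. Compound exposure lasted 30-36 h at 37C, with 4.5 mM final sodium butyrate as control, followed by a ONE-Glo read.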
FLuc modulator – qHTS profiling assay for firefly luciferase inhibitor/activator using purifed enzyme and Km concentrations of substrates (counterscreen for miR-21 project); Luciferin 4-monooxygenase (Photinus pyralis), P08659; purified FLuc, Km substrates, luminescence inhibition; Potency, µM (doses to about 57.5 µM), for the others: top-dose activity change, negative = inhibition, usual class: inhibitors; 6.9% of 360,000 active;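 further: plate controls were vehicle for no effect and reference inhibitor for full effect; nearly all actives have a fitted effect of over 55% in size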
Target sequence (P08659 whole entry, looked up): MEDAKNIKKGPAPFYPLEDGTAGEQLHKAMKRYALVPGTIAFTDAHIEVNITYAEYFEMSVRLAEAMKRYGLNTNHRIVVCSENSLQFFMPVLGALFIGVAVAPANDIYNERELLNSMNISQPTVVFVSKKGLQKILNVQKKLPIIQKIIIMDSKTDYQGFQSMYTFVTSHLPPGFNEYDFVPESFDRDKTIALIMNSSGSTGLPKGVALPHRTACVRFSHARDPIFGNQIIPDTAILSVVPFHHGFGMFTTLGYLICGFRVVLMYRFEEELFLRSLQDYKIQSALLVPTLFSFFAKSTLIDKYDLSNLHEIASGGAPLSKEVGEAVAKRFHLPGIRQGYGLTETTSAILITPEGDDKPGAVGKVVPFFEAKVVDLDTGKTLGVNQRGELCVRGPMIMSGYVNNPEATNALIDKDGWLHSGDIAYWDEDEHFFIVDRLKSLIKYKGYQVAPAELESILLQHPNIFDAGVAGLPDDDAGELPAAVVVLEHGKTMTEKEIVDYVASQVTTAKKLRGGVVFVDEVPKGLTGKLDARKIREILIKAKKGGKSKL
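Biochemical qHTS of compounds, final roughly 60 µM downward over six points, against 10 nM purified firefly luciferase using Km concentrations of substrates (10 uM D-luciferin, 10 uM ATP) in Tris acetate pH 7.5 buffer; luminescence output.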
* hit, by the source's call; [ ] = dose if it differs, or a comment. Hits are enriched below; roughly 7.3% of the tested compounds scored in any of these assays. The call rests on the fitted dose curve; in most records, active means well fitted curve in the direction sought with a large enough effect; inconclusive means small, poorly fitted or top-dose-only effect, or another doubt; inactive means no such curve, though single readings can be large; an effect the other way counts as inactive or inconclusive. Potency means the concentration at half of the fitted maximal effect.

Results for Cc1ccc(S(=O)(=O)c2nc(-c3cccs3)oc2SCc2ccc(F)cc2)cc1 ?
SMN2 splice up: 6%; FLuc modulator: 3%

Results for CCN1CCN(Cc2ccc(NC(=O)c3cc(NC(=O)c4nccnc4N)cc(OC)c3)cc2C(F)(F)F)CC1 ?
Rab9 prom act: -3%; NPC1 promoter act: 0%; FLuc modulator: 13µM*

Results for Cc1ccc(-c2cc(C(=O)N3CCCC(C(F)(F)F)C3)c3ccccc3n2)o1 (stereo not given) ?
Rab9 prom act: 9%; NPC1 promoter act: 3%; FLuc modulator: 12µM*

How did NC(=O)c1sc2nc(-c3ccccc3)ccc2c1N do in these assays?
Rab9 prom act: 3.2µM*; NPC1 promoter act: 1.8µM*; FLuc modulator: 2.1µM*

What do the screens show for `CCOc1ccc(-c2cc(C(=O)N3CCN(S(=O)(=O)c4cc(Cl)ccc4OC)CC3)[nH]n2)cc1`?
FLuc modulator: -19%

How did N/C(=N\OC(=O)Cc1cccs1)c1cccc([N+](=O)[O-])c1 do in these assays?
Rab9 prom act: -2%; NPC1 promoter act: -3%; Luc counter: -3%; SMN2 splice up: -3%; FLuc modulator: inconclusive

Results for Cc1ccc(/C=C/c2nc3ccccc3c(=O)[nH]2)cc1 ?
Rab9 prom act: 0.35µM*; NPC1 promoter act: 0.5µM*; FLuc modulator: 0.15µM*

Results for c1ccc(Cc2ccc(OCCn3cncn3)cc2)cc1 ?
Rab9 prom act: 0%; NPC1 promoter act: -3%; Luc counter: -3%; SMN2 splice up: -28%; FLuc modulator: 1%

How did COC(=O)c1cc2c(cc1NC(=O)c1cnn(-c3ccc(C)cc3)c1-n1cccc1)OCO2 do in these assays?
FLuc modulator: -2%

Results for COc1ccccc1Nc1nnc(SCc2nnc(-c3cc(OC)c(OC)c(OC)c3)o2)s1 ?
Rab9 prom act: -1%; NPC1 promoter act: -3%; Luc counter: -2%; SMN2 splice up: -4%; FLuc modulator: 0%

What do the screens show for `C[N+](C)(C)/N=C\c1ccc(O)c(O)c1`?
Luc counter: -5%[7.66 µM]; SMN2 splice up: -13%[9.22 µM]

Results for Cc1ccc(CNS(=O)(=O)c2cnc(N)nc2)cc1 ?
FLuc modulator: -1%

Results for O=C(/C=C/c1cccnc1)c1ccc(F)c(F)c1 ?
Rab9 prom act: 0%; NPC1 promoter act: -7%; FLuc modulator: inconclusive

What do the screens show for `N/C(=N\OC(=O)c1ccc2c(c1)OCO2)c1ccncc1`?
Rab9 prom act: 2.5µM*; NPC1 promoter act: 3.2µM*; FLuc modulator: 1.5µM*

What do the screens show for `COC(=O)c1sccc1NC(=O)Nc1ccccc1F`?
Rab9 prom act: -1%; NPC1 promoter act: 1%; Luc counter: 13µM*; FLuc modulator: 13µM*

Results for O=C(NCC(=O)N1CCCCC1)c1ccc(Cl)cc1Cl ?
Rab9 prom act: 4µM*; NPC1 promoter act: inconclusive; Luc counter: -3%; SMN2 splice up: inconclusive; FLuc modulator: 19µM*

How did COc1ccc(C(=O)NN/C(=N/S(=O)(=O)c2ccc(C)cc2)c2ccccc2)cc1 do in these assays?
Rab9 prom act: 2.5µM*; NPC1 promoter act: 2.8µM*; FLuc modulator: 5.4µM*

Results for Cc1ccc(S(=O)(=O)Nc2nc3ccccc3s2)cc1 ?
Rab9 prom act: 1%; NPC1 promoter act: 0%; Luc counter: -2%; SMN2 splice up: 17%; FLuc modulator: 1%

What do the screens show for `COc1cc(/C=N/N(C)c2ccccc2)cc(Cl)c1O`?
Rab9 prom act: 6%; NPC1 promoter act: 24%; Luc counter: 0%; SMN2 splice up: 3%; FLuc modulator: 13µM*

What do the screens show for `O=C(Cc1ccc([N+](=O)[O-])cc1)NNC(=O)c1ccc2c(c1)OCO2`?
Rab9 prom act: 3%; NPC1 promoter act: 1%; FLuc modulator: 6%

What do the screens show for `CCCCOC(=O)Oc1ccc2c(=O)c(Oc3cc(C)cc(C)c3)coc2c1`?
Rab9 prom act: -2%; NPC1 promoter act: -3%; Luc counter: 2%; SMN2 splice up: -7%; FLuc modulator: -7%

What do the screens show for `COC(=O)c1cccc(Nc2ncnc3sccc23)c1`?
Rab9 prom act: 22%; NPC1 promoter act: -4%; Luc counter: 4%; SMN2 splice up: -41%; FLuc modulator: inconclusive

Results for COc1ccc(C2C=C(c3ccccc3)Nc3nnnn32)cc1 (stereo not given) ?
Rab9 prom act: inconclusive; NPC1 promoter act: 4µM*; Luc counter: -3%; SMN2 splice up: 3%; FLuc modulator: 3%

What do the screens show for `Cc1ccc(C(=O)CNc2ccc(Br)cc2)cc1`?
Rab9 prom act: 14%; NPC1 promoter act: 20%; Luc counter: 1%; SMN2 splice up: 5%; FLuc modulator: -19%

What do the screens show for `CC1CCN(c2nnc(N)s2)CC1`?
Rab9 prom act: 1.3µM*; NPC1 promoter act: 2.2µM*; Luc counter: -5%; SMN2 splice up: 2.5µM*; FLuc modulator: 4.3µM*

What do the screens show for `CCOC(=O)c1ccc2ncc3c(-c4ccccc4)nn(-c4ccc(F)c(Cl)c4)c3c2c1`?
SMN2 splice up: 0%; FLuc modulator: 1%

Results for C=CCn1c(C)cc(C2=NNC(=Nc3ccc(C)cc3)SC2)c1C ?
Rab9 prom act: inconclusive; NPC1 promoter act: inconclusive; Luc counter: 0%; SMN2 splice up: 21%; FLuc modulator: inconclusive

Results for O=C(Nc1ccccc1C(=O)N/N=C/c1ccccc1)c1ccco1 ?
Rab9 prom act: 28%; NPC1 promoter act: inconclusive; FLuc modulator: 2.7µM*

How did CCOC(=O)c1csc(NC(=O)c2cccs2)n1 do in these assays?
Rab9 prom act: 2.2µM*; NPC1 promoter act: 2.2µM*; FLuc modulator: 13µM*

What do the screens show for `COc1cc([N+](=O)[O-])ccc1N1C(=O)C2C3C=CC(C4CC34)C2C1=O` (stereo not given)?
Rab9 prom act: 0%; NPC1 promoter act: -10%; Luc counter: 2%; SMN2 splice up: -14%; FLuc modulator: 13µM*

How did Cc1ccc(-c2nnc(-c3ccccc3Br)o2)cc1 do in these assays?
Rab9 prom act: 4µM*; NPC1 promoter act: 4µM*; FLuc modulator: 0.76µM*

How did COc1cccc(NC(=O)C(Cc2ccccc2)N2Cc3ccccc3C2=O)c1 (stereo not given) do in these assays?
FLuc modulator: -5%

How did Cc1ccc(Cn2c(C)c3cnn(CC(=O)NC4CCCC4)c(=O)c3c2C)cc1 do in these assays?
Rab9 prom act: 1.3µM*; NPC1 promoter act: inconclusive; FLuc modulator: inconclusive

What do the screens show for `Cc1ccc2nc(-c3ccc(NC(=O)COC(=O)c4ccc(=O)[nH]c4)cc3)sc2c1`?
Rab9 prom act: 0.56µM*; NPC1 promoter act: 0.35µM*; Luc counter: -2%; SMN2 splice up: 1.6µM*; FLuc modulator: 3.4µM*

Results for COc1ccc(C(=O)NCc2ccc3c(c2)CCN3C(C)=O)cc1OC ?
FLuc modulator: -5%

How did Fc1ccccc1-n1ncc2c1ncn1nc(-c3ccccc3Cl)nc21 do in these assays?
SMN2 splice up: 5%; FLuc modulator: 0.95µM*

Results for CCOc1ccc(CNC(=O)C2CCN(C(=O)N3CC(CC)Oc4ccccc43)CC2)cc1 (stereo not given) ?
FLuc modulator: -3%
